Records with an inconclusive call do not appear. A call without a number means that no potency is given here. Active and inactive are the calls of the source. The call rests on the fitted dose curve; in most records, active means well fitted curve in the direction sought with a large enough effect; inconclusive means small, poorly fitted or top-dose-only effect, or another doubt; inactive means no such curve, though single readings can be large; an effect the other way counts as inactive or inconclusive. Peptide text beside a SMILES is read from it.
Key:
[1] = Cell Viability - LYMP2-005 (AID 967); conditions: LYMP2-005 lymphoblastoid cell viability; series mostly up to 92.2 µM
Outline: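 Acute cytotoxicity is scored as a concentration-dependent drop in intracellular ATP in human lymphoblastoid LYMP2-005 cells after 24 h compound treatment. ATP is quantified by luciferase luminescence, and AC50 is derived by Hill-equation modelling.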

[2] = Cell Viability - LYMP2-009 (AID 968); conditions: LYMP2-009 lymphoblastoid cell viability; series mostly up to 92.2 µM; further: nearly all actives have a fitted effect of over 55% in size
[3] = Cell Viability - LYMP2-011 (AID 969); conditions: LYMP2-011 lymphoblastoid cells viability; series mostly up to 92.2 µM; further: nearly all actives have a fitted effect of over 60% in size
Outline: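 2500 cells/well, 5 hr 37 C; compound added, 24 hr 37 C; CellTiter-Glo 30 min RT; luminescence. qHTS concentration-response, Hill-equation AC50. Tetraoctylammonium bromide positive control.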

[4] = Cell Viability - LYMP2-013 (AID 970); conditions: LYMP2-013 lymphoblastoid cells viability; series mostly up to 92.2 µM; further: nearly all actives have a fitted effect of over 55% in size
Outline: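 qHTS; 2500 lymphoblastoid cells/well; 5 hr 37 C settle; cpd 24 hr 37 C; CellTiter-Glo, 30 min RT; luminescence. AC50 = Hill fit.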

[5] = Cell Viability - LYMP2-015 (AID 971); conditions: LYMP2-015 lymphoblastoid cell viability; series mostly up to 92.2 µM; further: nearly all actives have a fitted effect of over 55% in size
Outline: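 Luminescent ATP read-out (CellTiter-Glo) served as the viability measure after lymphoblastoid cells were exposed to compounds for 24 hours at 37 C. Concentration-response data were fitted with the Hill equation to give AC50.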

[6] = Cell Viability - LYMP2-017 (AID 972); conditions: LYMP2-017 lymphoblastoid cell viability; series mostly up to 92.2 µM; further: nearly all actives have a fitted effect of over 55% in size
Outline: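 2500 cells/well, 5 h 37 C; cpd 24 h 37 C in complete medium; CellTiter-Glo, 30 min RT; luminescence (ATP). AC50 via Hill fit, qHTS.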

[7] = Cell Viability - LYMP2-019 (AID 973); conditions: LYMP2-019 lymphoblastoid cell line viability; series mostly up to 92.2 µM; further: nearly all actives have a fitted effect of over 55% in size
Outline: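 Luminescent ATP read-out (CellTiter-Glo, 30 min room temperature) served as the viability measure after 24 hr treatment of lymphoblastoid cells at 37 C. Concentration-response data were fitted to the Hill equation for AC50.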

[8] = Cell Viability - LYMP2-021 (AID 974); conditions: LYMP2-021 lymphoblastoid cells viability; series mostly up to 92.2 µM
Outline: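 Plate 2500 lymphoblastoid cells per well and incubate 5 hr at 37 C. Add compounds over a concentration range and incubate 24 hr at 37 C. Add CellTiter-Glo, wait 30 min at room temperature, read luminescence.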

[9] = Cell Viability - LYMP2-023 (AID 975); conditions: LYMP2-023 lymphoblastoid cell viability; series mostly up to 92.2 µM; further: nearly all actives have a fitted effect of over 55% in size
Outline: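 2500 cells/well, 5 hr 37 C; cpd 24 hr 37 C; CellTiter-Glo, 30 min RT; luminescence. qHTS conc-response, Hill fit -> AC50. Pos ctrl tetraoctylammonium bromide.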

[10] = Cell Viability - LYMP2-025 (AID 976); conditions: LYMP2-025 lymphoblastoid cell viability; series mostly up to 92.2 µM
Outline: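 Seed 2500 LYMP2-025 cells/well; 5 hr at 37 C; add compound; 24 hr at 37 C; add CellTiter-Glo; 30 min RT; read luminescence. AC50 from Hill-modelled concentration-response.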
Potency means the concentration at half of the fitted maximal effect.

SMILES | Potency [1] | Potency [2] | Potency [3] | Potency [4] | Potency [5] | Potency [6] | Potency [7] | Potency [8] | Potency [9] | Potency [10]
Nc1ccc(S(N)(=O)=O)cc1 | inactive | inactive | inactive | inactive | inactive | inactive | inactive | inactive | inactive | inactive
CCCc1cc(=O)[nH]c(=S)[nH]1 | inactive | inactive | inactive | inactive | inactive | inactive | inactive | inactive | inactive | inactive
CCc1nc(N)nc(N)c1-c1ccc(Cl)cc1 | inactive |  |  | inactive |  | inactive |  |  | inactive | inactive
Cc1ccc(C)c(OCCCC(C)(C)C(=O)O)c1 | inactive | inactive | inactive | inactive | inactive | inactive | inactive | inactive | inactive | inactive
Cc1cc(O)c2c(c1)C(=O)c1cc(O)cc(O)c1C2=O | inactive |  | inactive |  | inactive |  |  |  |  | inactive
CS(=O)(=O)OCCCCOS(C)(=O)=O | inactive | inactive | inactive | inactive | inactive | inactive | inactive | inactive | inactive | inactive
NS(=O)(=O)c1cc(C(=O)O)c(NCc2ccco2)cc1Cl | inactive | inactive | inactive | inactive | inactive | inactive | inactive | inactive | inactive | inactive
c1ccc2[nH]c(-c3cscn3)nc2c1 | inactive | inactive | inactive | inactive | inactive | inactive | inactive | inactive | inactive | inactive
COC(=O)[C@H](Cc1ccccc1)NC(=O)[C@@H](N)CC(=O)O (H-Asp-Phe-OMe) | inactive | inactive | inactive | inactive | inactive | inactive | inactive | inactive | inactive | inactive
CC(=O)Nc1ccc(O)cc1 | inactive | inactive | inactive | inactive | inactive | inactive | inactive | inactive | inactive | inactive
CCCCC(CC)COC(=O)C(C#N)=C(c1ccccc1)c1ccccc1 (centres undefined) | inactive | inactive | inactive | inactive | inactive | inactive | inactive | inactive | inactive | inactive
CN(C)c1ccc2nc3ccc(=[N+](C)C)cc-3sc2c1 | 5.01 µM (active) | 5.01 µM (active) | 6.31 µM (active) | 7.94 µM (active) | 3.98 µM (active) | 6.31 µM (active) | 3.16 µM (active) | 7.94 µM (active) | 3.98 µM (active) | 3.98 µM (active)
COc1c2occc2cc2ccc(=O)oc12 | inactive | inactive | inactive | inactive | inactive | inactive | inactive | inactive | inactive | inactive
